The campaign covered roughly 5,500 compounds. About 2,000 (36%) were called active. Another 18% or so got no clear call; they are omitted. Cut-off read from the data, not from the text of the source: active = normalized growth mostly below about 0.91 (no sharp cut-off); inconclusive = no clear call, values can overlap the other calls; inactive = mostly above about 0.92. This is one part of the list.
Experiment: chemical genetic growth profiling, strain panel (AID 1159580);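 note: tested at 20 µM; growth read once vehicle control cultures reached saturation at 30 °C; 1 = growth at the plate median or of vehicle wells; lower values mean less growth of the strain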
Settings: S. cerevisiae deletion strains, growth OD
[1] = locus YDR150W, strain NUM1, active compounds read low
[2] = locus YGR078C, strain PAC10, active compounds read low
[3] = locus YMR263W, strain SAP30, active compounds read low
[4] = locus YNL322C, strain KRE1, active compounds read low
[5] = locus YPL241C, strain CIN2, active compounds read low

Measured: normalized growth

COc1ccc(S(=O)(=O)Nc2cc(C)c(C)cc2[N+](=O)[O-])c(OC)c1
inactive: locus YAL013W, strain DEP1, active compounds read low 1.01 | locus YBR229C, strain ROT2, active compounds read low 1 | locus YCL061C, strain MRC1, active compounds read low 1 | locus YDL101C, strain DUN1, active compounds read low 1.01 | [1] 0.885 | locus YEL061C, strain CIN8, active compounds read low 1.01 | [2] 0.995 | locus YGR229C, strain SMI1, active compounds read low 1.01 | locus YHR030C, strain SLT2, active compounds read low 0.991 | locus YHR087W, strain rtc3, active compounds read low 1 | locus YJR043C, strain POL32, active compounds read low 1 | locus YJR075W, strain HOC1, active compounds read low 1.01 | locus YKL190W, strain CNB1, active compounds read low 1.02 | locus YLR039C, strain RIC1, active compounds read low 0.968 | locus YLR058C, strain SHM2 (second series), active compounds read low 1 | locus YLR085C, strain ARP6, active compounds read low 1.04 | locus YLR262C, strain YPT6, active compounds read low 0.967 | locus YML094W, strain GIM5, active compounds read low 0.983 | locus YMR219W, strain ESC1, active compounds read low 0.999 | [3] 0.973 | locus YNL128W, strain TEP1, active compounds read low 1.02 | locus YNL153C, strain GIM3, active compounds read low 1.02 | locus YNL298W, strain CLA4 (second series), active compounds read low 1.04 | [4] 0.989 | locus YNR030W, strain Alg12, active compounds read low 0.998 | locus YPL055C, strain LGE1, active compounds read low 0.889 | [5] 1.03 | locus YPR135W, strain CTF4, active compounds read low 0.946

Ic1ccccc1CNC1C2CCN(CC2)C1C(c1ccccc1)c1ccccc1 (configuration not stated)
inactive: locus YAL040C, strain CLN3, active compounds read low 0.998 | locus YCL061C, strain MRC1 (second series), active compounds read low 0.984 | [1] 0.996 | locus YDR363W, strain ESC2, active compounds read low 0.977 | locus YER002W, strain NOP16, active compounds read low 1.05 | [2] 1 | [3] 0.998 | locus YMR307W, strain GAS1, active compounds read low 0.989 | locus YNL175C, strain NOP13, active compounds read low 1.05 | locus YNL197C, strain WHI3, active compounds read low 1.07 | locus YNL224C, strain SQS1, active compounds read low 1.05 | [4] 1 | locus YOR083W, strain WHI5 (second series), active compounds read low 1.05 | [5] 0.998
